Reference: PubChem BioAssay (NCI)
About 83,000 compounds went through this panel and 20% of them were active in at least one assay; those are over-represented in the sample as a whole.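 How to read the values: 0–100, growth inhibition (40 = 60% inhibited); 0, no net growth; -100 to 0, cell death (-40 = 40% of starting cells died; -100 = all dead).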 Unmarked numbers belong to inactive results. Calls of active or inactive are those of the source. Rule for the calls: active = growth percent below 10; inactive = the rest.

Tested on: HL-60(TB) leukemia
Assay: NCI-60 one-dose screen, 48 h (100 = growth as untreated, 0 = no growth, -100 = all killed)
Conditions: 10 µM unless noted

| SMILES | growth |
| --- | --- |
| O=C(CCl)NNc1nccc(Nc2ccc(S(=O)(=O)Nc3ccncc3)cc2)n1 | 36.5% |
| CS(=O)(=O)c1ccc(/C=C\C(=O)O)cc1 | 122% |
| Nn1c(SCC(=O)Nc2cc(Cl)c(Cl)cc2Cl)nnc1-c1cc(F)c(Cl)cc1Cl | 92% |
| CC(=O)C1C(=O)C(=O)N(c2cccc([N+](=O)[O-])c2)C1=O (stereo not given) | 103% |
| O=C(O)CC1=CCCCC1 | 95.5% |
| Cc1ccc(Cn2c(O)c(N=NC(=O)c3ccc(S(N)(=O)=O)cc3)c3ccccc32)cc1 | 98.6% |
| CCN(CC)CCNc1ccc(C)c2sc3cc(Cl)ccc3c(=O)c12 | 17% |
| O=C(NCCNc1nccc(-c2c(-c3cccc(O)c3)nc3sccn23)n1)c1cc(N2CCOCC2)cc(C(F)(F)F)c1 | 102% |
| CCn1cc(-c2cc(-c3ccc(Cl)cc3)nc(N)n2)c(-c2ccc(Br)cc2)n1 | 77.7% |
| COC(=O)C12C3C(=O)N(c4ccc(OC)cc4)C(=O)C3C(c3cn(-c4ccccc4)nc3C)N1[C@H](c1cn(-c3ccccc3)nc1C)[C@@H]1C(=O)N(c3ccc(OC)cc3)C(=O)[C@@H]12 (stereo not given in full) | 106% |
| COc1cnc2c(c1)C(=O)c1c-2n(CCCBr)c(=O)c2cc([N+](=O)[O-])ccc12 | 5.74% (active) |
| COc1cccc(/C=C/C(=O)c2c(C)nc3ccccc3c2/C=C/c2ccccc2)c1OC | 13.6% |
| COc1cc(CSc2nc3ccc(C)cc3c(=O)n2Cc2ccccc2)cc(OC)c1OC | 17% |
| COC(=O)c1oc2c(C(C)=O)c(OCCN3CCCCC3)ccc2c1C | 110% |
| CCc1ccc(-c2ccc(Nc3ccccc3)nn2)cc1S(N)(=O)=O | 47.4% |
| COC(=O)/C=C1\Sc2cc(F)ccc2NC1=O | 97.7% |
| CCCOc1ccc(/C=N/Nc2cc(C)nc3ccc(Cl)cc23)cc1 | -48% (active) |
| N=C(N)c1ccc(-c2ccc(-c3ccc(-c4cccs4)s3)s2)cc1F | 99.7% |
| Cc1ccc(-c2nc3ccccc3c(=O)n2/N=C/c2cccc3ccccc23)cc1 | 85.1% |
| S=c1n(CNc2ccc(Cl)nn2)nc(-c2cc(Cl)cc(Cl)c2Cl)n1/N=C/c1ccc(Cl)cc1 | 3.47% (active) |

| SMILES | growth |
| --- | --- |
| COc1cccc(Sc2ccc([N+](=O)[O-])c3no[n+]([O-])c23)c1 | 2.91% (active) |
| CCOC(=O)c1sc(-c2ccc(OS(=O)(=O)c3ccc(C(C)(C)C)cc3)c(C=O)c2)nc1C | 21.3% |
| Cc1nc(Nc2ccc(NC(=S)Nc3ccccc3)cc2)nc2nc(SCc3ccccc3)[nH]c(=O)c12 | 76% |
| O=C(Nc1ccccc1)c1cc(-n2cnc([N+](=O)[O-])c2)cc(-n2cnc([N+](=O)[O-])c2)n1 | 96.4% |
| COc1ccc(-c2c(C#N)cnc(N)c2-c2nc3cc(C)c(C)cc3[nH]2)cc1 | 89.4% |
| CC(CN)[C@@H]1CC[C@]2(CO)CC[C@]3(C)[C@H](CC[C@@H]4[C@@]5(C)CCC(N)C(C)(C)[C@@H]5CC[C@]43C)[C@@H]12 (stereo not given in full) | 31.5% |
| N/C(=N\c1nc2ccccc2s1)NC(=O)Nc1cccc(Cl)c1 | 3.43% (active) |
| C/C(Cc1ccc(Cl)cc1)=C(/c1ccc(Cl)cc1)c1ccc(OCCN2CCCC2)cc1 | 54.7% |
| CC[N+](C)(C)N | 103% |
| COc1ccc(C(=O)N2N=C(c3ccc(Br)cc3)CC2c2cn(-c3ccccc3)nc2-c2ccccc2)cc1 (stereo not given) | 32.7% |
| CCCCCCCC/C=C\CCCCCCCCOc1ccccc1CC(=O)NCC[N+]1(C)CCCC1 | 2.25% (active) |
| O=C1NN(C(=O)c2ccc(Cl)cc2)C(c2ccccc2)=N/C1=C\c1cn(-c2ccccc2)nc1-c1ccccc1 | 94.5% |
| CC(C)[O-].CC(C)[O-].CN(CCN(C)Cc1cc(F)cc(F)c1[O-])Cc1cc(F)cc(F)c1[O-].[Ti+4] | 5.88% (active) |
| CCNCCNc1cc(-c2ccc(F)cc2)c(C#N)c2nc3ccccc3n12 | -48.8% (active) |
| Cc1nc2sc(C(=O)Nc3cccc(Br)c3)c(N)c2cc1C(=O)c1ccc(C(F)(F)F)cc1 | 98.7% |
| Cc1nccc2c3ccc(OCc4cn(-c5ccccc5)nn4)cc3n(CCCc3ccccc3)c12 | 30.1% |
| CC(=O)Nc1nc(C)c(C(=O)N/N=C/c2cccs2)s1 | 130% |
| CCOC(=O)/C(=C\c1ccccc1Cl)P(=O)(OCC)OCC | 10.8% |
| COc1cc(C=Nc2oc(-c3ccccc3)c(-c3ccccc3)c2C#N)cc(CN2CCCCC2)c1O | 92.5% |
| Cc1cc(NC(=O)Nc2cccc3ccccc23)no1 | 99.5% |
